For 16 compounds, composite z-score and composite Z-score results are on record in PubChem BioAssay.

The target in one assay is Albumin (Bos taurus) (UniProt P02769). The experiment in a line: compounds binding labelled BSA control protein – biochemical, small-molecule microarray, Alexa647 label, 635/667 nm fluorescence, artefact control for SMM control protein annotation, profiling panel (AID 1118).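 Also: score merges 667 nm emission intensity and signal-to-noise per printed compound spot.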 The settings on record: BSA-A647 binding, fluorescence 635 nm, higher = more signal.
Assay [1] can be described thus: probe aXIP binding to arrayed compounds – biochemical, NeuroSMM set, 635/667 nm fluorescence, primary screen (AID 1119).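 Also: probe is the protein aXip251-270 applied at 1 µg/mL to compound-printed slides; binding of probe to printed compounds measured as 667 nm fluorescence plus signal to noise.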 The settings on record: small-molecule microarray, higher = more signal, called active from +8 up or from −8 down.
The nature of assay [2]: probe aNOTCH3 binding on compound microarray – biochemical, small-molecule microarray, 635/667 nm fluorescence, primary screen (AID 1120).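 Also: probe is a biotin-tagged antibody raised against NOTCH3 rather than NOTCH3 protein; score merges spot fluorescence near 667 nm with spot signal to noise.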 As to conditions: higher = more signal.
Assay [3] in a line: probe aNOTCH2 binding on compound microarray – biochemical, small-molecule microarray, 635/667 nm fluorescence, primary screen (AID 1121).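 Also: score merges feature fluorescence read at 667 nm with its signal to noise.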 The settings on record: higher = more signal.
The target of assay [4] is Carbonic anhydrase 2 (Homo sapiens) (UniProt P00918). The experiment in a line: compounds binding carbonic anhydrase 2 – biochemical, small-molecule microarray, Alexa647-labelled CAII, profiling panel (AID 1122). As to conditions: CAII-A647 binding fluorescence, higher = more signal.
Assay [5] can be described thus: COS7 lysate on small-molecule microarray, probe aHis, 635 nm (AID 1123).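 Also: z-score combines 667nm fluorescence intensity with signal-to-noise per printed compound spot.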 As to conditions: COS7 cell lysate, fluorescence, higher = more signal.
A short description of assay [6]: probe aLAP1 signal on lysate-treated microarray – cell lysate, small-molecule microarray, COS7 lysate, primary screen (AID 1124).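 Also: lysate comes from COS7 cells expressing LAP1 and is applied at 0.3 µg/mL; score merges spot fluorescence near 667 nm with signal-to-noise over triplicate slides.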 As to conditions: probe aLAP1, fluorescence, higher = more signal.
In the next assay the test system is Sam68 (KHDRBS1). The experiment in a line: compounds binding KHDRBS1 protein – biochemical, small-molecule microarray, 635 nm fluorescence, primary screen (AID 1125).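 Also: score merges 667 nm channel intensity with signal to noise over triplicate slides.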 As to conditions: higher = more signal.
The subject of assay [7] is Chordin-like protein 2 (CHRDL2). Briefly: compounds binding chordin-like 2 – biochemical, small-molecule microarray, 635 nm fluorescence, primary screen (AID 1126).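 Also: printed compound slides probed with Chrdl2 protein at 4 µg/mL for 1 h at 4 C; score merges 667 nm emission intensity with signal to noise over three replicate slides.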 As to conditions: fluorescence 635 nm, higher = more signal.
Assay [8] has as its target Concanavalin-A (Canavalia ensiformis) (UniProt P02866). The experiment in a line: compounds binding concanavalin A lectin – biochemical, small-molecule microarray, Alexa647 label, 635 nm, artefact control for SMM control protein annotation, primary screen (AID 1127).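 Also: z combines 667 nm emission intensity with signal-to-noise across three replicate slides.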 As to conditions: ConA-A647 binding fluorescence, higher = more signal.

Calls of active or inactive are those of the source.

Concanavalin-A (Canavalia ensiformis), sequence (P02866 whole entry, looked up): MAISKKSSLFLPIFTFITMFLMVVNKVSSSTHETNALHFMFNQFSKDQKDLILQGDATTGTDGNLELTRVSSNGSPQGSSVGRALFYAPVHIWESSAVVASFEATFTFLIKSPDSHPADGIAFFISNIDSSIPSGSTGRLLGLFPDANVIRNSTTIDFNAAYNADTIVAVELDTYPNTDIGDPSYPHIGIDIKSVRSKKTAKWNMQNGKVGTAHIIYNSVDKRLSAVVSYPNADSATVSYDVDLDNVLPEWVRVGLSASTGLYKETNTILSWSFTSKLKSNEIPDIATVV
Albumin (Bos taurus), sequence (P02769 whole entry, looked up): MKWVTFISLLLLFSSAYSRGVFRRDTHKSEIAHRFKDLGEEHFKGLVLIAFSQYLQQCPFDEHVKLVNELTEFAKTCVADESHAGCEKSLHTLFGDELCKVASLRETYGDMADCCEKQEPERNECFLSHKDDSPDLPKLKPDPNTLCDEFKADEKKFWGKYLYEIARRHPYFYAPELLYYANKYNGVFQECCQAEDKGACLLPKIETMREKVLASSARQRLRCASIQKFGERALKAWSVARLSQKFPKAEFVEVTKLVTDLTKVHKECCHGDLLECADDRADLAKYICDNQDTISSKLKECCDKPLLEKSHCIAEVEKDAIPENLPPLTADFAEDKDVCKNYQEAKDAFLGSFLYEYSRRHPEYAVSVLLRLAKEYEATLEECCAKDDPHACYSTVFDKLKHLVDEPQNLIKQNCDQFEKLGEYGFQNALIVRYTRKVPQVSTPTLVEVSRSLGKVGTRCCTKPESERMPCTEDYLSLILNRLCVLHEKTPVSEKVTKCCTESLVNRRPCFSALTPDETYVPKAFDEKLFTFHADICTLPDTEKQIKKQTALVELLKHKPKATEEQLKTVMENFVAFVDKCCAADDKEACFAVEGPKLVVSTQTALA

Consider `CCN1C(=O)[C@H]2[C@H]3[C@H](O)[C@H](O)CC(=NNC(=O)OCc4ccc(OC)cc4)[C@@H]3CC[C@H]2C1=O`, for which the composite z-score is -0.254 with Albumin (Bos taurus); 0.0945 in assay [2]; -0.0894 in assay [3]; -0.403 in assay [4]; -0.42 in assay [5]; 0.106 in assay [6]. The composite z-score with Sam68 (KHDRBS1) was -0.362; in assay [7], 0.0319; in assay [8], -0.205. The composite Z-score in [1] was 0.0958 (inactive).
In the case of `CCOC(=O)[C@H](Cc1ccccc1)NC(=O)CCC1CC(OC(=O)NCCc2ccc(F)cc2)CC2(CCCC(COC(=O)NCCc3ccccc3OC)O2)O1` (stereo not given in full), the composite z-score in the assay with Albumin (Bos taurus) is 0.667; in [2], -0.0984; in assay [3] it was -0.14; in assay [4] it was 0.303; in [5], 1.46; in assay [6], 0.854. For the same compound, the composite z-score in the assay on Sam68 (KHDRBS1) is 1.12; in assay [7] it was 0.405; in assay [8], 1.09. Also, in [1], the composite Z-score is -0.449 (inactive).
`CCN1C(=O)[C@H]2[C@H]3[C@H](O)[C@H](O)CC(=O)[C@H]3CC[C@H]2C1=O`: the composite z-score with Albumin (Bos taurus) is 0.234; in [2], -0.0921; in [3], -0.0793; in assay [4], 0.0164; in assay [5], -0.209; in assay [6] it was 0.0555. Moreover, the composite z-score in the assay with Sam68 (KHDRBS1) came out at 0.47; in assay [7], 0.689; in [8], 0.541. Also, the composite Z-score in assay [1] was -0.274 (inactive).
As to `CCOC(=O)[C@H](Cc1ccccc1)NC(=O)CCC1CC(OC(=O)NCc2ccc3c(c2)OCO3)CC2(CCCC(COC(=O)NCCC(C)C)O2)O1` (stereo not given in full), the composite z-score is 0.112 with Albumin (Bos taurus); 0.0252 in assay [2]; -0.0707 in [3]; 0.493 in [4]; 0.394 in assay [5]; -0.133 in assay [6]. The composite z-score turned out to be 0.907 with Sam68 (KHDRBS1), 0.309 in assay [7] and 1.11 in assay [8]. Also, the composite Z-score in assay [1] is 0.416 (inactive).
For the compound `COC(=O)[C@H](C)NC(=O)CCC1CC(OC(=O)NCc2ccc3c(c2)OCO3)CC2(CCCC(COC(=O)NCC(c3ccccc3)c3ccccc3)O2)O1` (stereo not given in full), the composite z-score with Albumin (Bos taurus) is 0.409; in [2], 0.0159; in assay [3], -0.123; in assay [4], 0.478; in [5], 1.29; in assay [6] it was 0.165. The composite z-score is 1.29 with Sam68 (KHDRBS1), 0.738 in [7] and 1.12 in assay [8]. For the same compound, in [1], the composite Z-score is 0.265 (inactive).
Regarding `CC(=O)OC[C@H]1O[C@H](CC=NO[C@H](C)c2cn([C@H](CO)Cc3ccccc3)nn2)C=C[C@@H]1OC(C)=O`, the composite z-score is 0.376 with Albumin (Bos taurus); 0.108 in assay [2]; -0.0482 in [3]; -0.0934 in assay [4]; 0.154 in [5]; 0.0588 in assay [6]. The composite z-score with Sam68 (KHDRBS1) stood at 1.29; in assay [7] it was 0.41; in [8], 0.597. Moreover, the composite Z-score in assay [1] is -0.0641 (inactive).
For the compound `CCc1cc2c(nc1CC)CCN(CCC(C)=NOC[C@H]1O[C@H](c3ccccc3)C=C[C@@H]1Oc1ccc(OC)cc1)C2`, the composite z-score with Albumin (Bos taurus) was 0.184; in assay [2], -0.0311; in assay [3], -0.155; in assay [4], 0.787; in [5], 0.552; in assay [6], 0.056. The composite z-score with Sam68 (KHDRBS1) was 0.292; in assay [7], -0.0913; in assay [8], 0.208. In assay [1], the composite Z-score was -0.0263 (inactive).
`COC(=O)NCC=Cc1nc(CCCO)co1`: the composite z-score with Albumin (Bos taurus) was 0.782; in [2] it was -0.0362; in [3] it was -0.153; in [4] it was -0.0958; in [5], 0.549; in assay [6], 0.215. The composite z-score was 0.559 in the assay with Sam68 (KHDRBS1), 0.809 in assay [7] and 0.161 in assay [8]. Besides, the composite Z-score in assay [1] is 0.678 (inactive).
Turning to `C=CC[C@@H]1C=C[C@H](ON=C2[C@H]3CCn4c(=O)n(-c5ccccc5)c(=O)n4[C@H]3[C@H](O)[C@@H]3O[C@H]23)[C@@H](CO)O1`, the composite z-score is 0.127 with Albumin (Bos taurus); -0.172 in assay [2]; -0.101 in [3]; 0.256 in [4]; -0.143 in [5]; -0.208 in assay [6]. Also, the composite z-score with Sam68 (KHDRBS1) was -0.862; in [7] it was 0.564; in assay [8], 0.535. In addition, in [1], the composite Z-score was -0.227 (inactive).
For `CON=Cc1ccc(C(=O)N2[C@H](c3ccc(C)cc3)[C@@H](C)CC[C@H]2C(=O)OC)cc1`, the composite z-score is 0.54 with Albumin (Bos taurus); 0.0257 in [2]; -0.202 in [3]; 0.0882 in [4]; 0.715 in assay [5]; 0.251 in assay [6]. Also, the composite z-score with Sam68 (KHDRBS1) was determined as 1.11; in assay [7], 0.262; in assay [8] it was 0.669. For the same compound, the composite Z-score in assay [1] is 0.059 (inactive).
As to `CO[C@@H]1COC(=O)CC=C[C@@H](C)[C@@H]2C=C[C@H](O)[C@@H](COC(=O)CC=C[C@H]1C)O2`, the composite z-score with Albumin (Bos taurus) was -0.806; in assay [2], -0.124; in assay [3] it was -0.166; in assay [4], -0.257; in assay [5] it was -1.01; in assay [6], 0.146. For the same compound, the values for the composite z-score (in the assay on Sam68 (KHDRBS1); in [7]; in assay [8]) were 0.141, 1.14 and -0.629, respectively. The composite Z-score in [1] is 0.718 (inactive).
Turning to `CCOC(=O)[C@H](Cc1ccccc1)NC(=O)CCC1CC(OC(=O)NCCc2ccc(F)cc2)CC2(CCCC(COC(=O)NCc3ccccc3)O2)O1` (stereo not given in full), the composite z-score is 0.0213 with Albumin (Bos taurus); -0.0711 in [2]; -0.124 in assay [3]; 0.108 in assay [4]; 0.244 in assay [5]; -0.106 in [6]. For the same compound, the composite z-score in the assay on Sam68 (KHDRBS1) was 1.2; in assay [7], 0.468; in assay [8], 0.477. For the same compound, the composite Z-score in assay [1] is 0.42 (inactive).
`COC(=O)CC=C[C@@H](C)[C@@H](C=NOC[C@H]1O[C@H](c2ccccc2)C=C[C@@H]1Oc1ccc(OC)cc1)NS(=O)(=O)c1ccc(C)cc1`: the composite z-score was -0.453 in the assay with Albumin (Bos taurus); -0.196 in assay [2]; -0.138 in [3]; -0.648 in [4]; -0.588 in [5]; -0.689 in assay [6]. Besides, the composite z-score with Sam68 (KHDRBS1) is -1.18; in [7], 0.156; in [8], -2.02. In [1], the composite Z-score was -0.769 (inactive).
Take `O=C1[C@H]2[C@H]3[C@H](O)[C@H](O)CC(=NOCc4ccccc4)[C@@H]3CC[C@H]2C(=O)N1c1ccc(F)cc1F`: the composite z-score is 0.137 with Albumin (Bos taurus); 0.0303 in assay [2]; -0.157 in [3]; 0.243 in [4]; 0.0305 in [5]; -0.294 in [6]. The figures for the composite z-score (in the assay on Sam68 (KHDRBS1); in [7]; in [8]) were -0.806, 0.0594 and 0.175, respectively. The composite Z-score in assay [1] was -0.155 (inactive).
In the case of `CC[C@@H](c1ccccc1)n1c(=O)n2n(c1=O)[C@H]1[C@H](O)[C@@H]3O[C@@H]3C(=NOC[C@@H](O)COCc3ccco3)[C@H]1CC2`, the composite z-score in the assay with Albumin (Bos taurus) is -0.368; in assay [2], -0.232; in assay [3], -0.133; in assay [4] it was 0.04; in assay [5], -0.997; in [6] it was -0.955. Further, the composite z-score was -0.758 in the assay on Sam68 (KHDRBS1), 0.726 in assay [7] and -0.757 in assay [8]. Moreover, in [1], the composite Z-score was 0.615 (inactive).
`CC(C)[C@@H](OCc1ccccc1)[C@H](C)C=NOC[C@@H](O)COCc1ccco1`: the composite z-score was -0.113 in the assay with Albumin (Bos taurus); -0.819 in [2]; -0.244 in assay [3]; -0.512 in assay [4]; 0.0121 in [5]; 0.0218 in assay [6]. In addition, the composite z-score was -0.185 in the assay with Sam68 (KHDRBS1), -1.48 in [7] and -1.15 in assay [8]. Also, in assay [1], the composite Z-score is -0.0572 (inactive).
